Counter-ions that a name gives are not always drawn. Values without a mark were called inactive.
Legend:
Conditions in all cases: 20 µM
[1] = test system: Salmonella enterica typhimurium; experiment: growth AUC normalised to DMSO control (fraction of control); higher = less growth inhibition, active = hit call of the paper
How it was run: (§1)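 Pathogens passaged twice anaerobically were inoculated at a starting OD578 of 0.01 into pre-reduced mGAM plates with drug at 20 μM and 1% DMSO, sealed with breathable membranes. Haemophilus parainfluenzae medium was supplemented with hemin and NAD. OD578 was read hourly for 24 h, with three biological replicates. Growth-curve AUC was computed by the trapezoidal rule up to the exponential-to-stationary transition and normalised to DMSO controls on the same plate.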

[2] = test system: Shigella flexneri; experiment: as above
How it was run: as §1

[3] = test system: Vibrio cholerae; experiment: as above
How it was run: as §1

[4] = test system: Yersinia pseudotuberculosis; experiment: as above
How it was run: as §1

[5] = test system: P. vulgatus RND KO; experiment: growth AUC normalised to DMSO control (median) (fraction of control); higher = less growth inhibition, active = hit call of the paper
How it was run: (§2)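 Strains were passaged twice overnight without oxygen, then grown in mGAM in 96-well plates with each approved-drug library compound at 20 μM and 1% DMSO, starting at OD578 0.01. OD578 was read hourly for 24 h inside an anaerobic incubator. Curves were truncated at entry into stationary phase, and the trapezoidal-rule area under the curve was normalised to same-plate vehicle wells. The value is the median across three biological replicates.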

[6] = test system: P. vulgatus WT; experiment: as above
How it was run: as §2

[7] = test system: S. enterica typhimurium WT; experiment: as above
How it was run: as §2

[8] = test system: S. enterica typhimurium tolC KO; experiment: as above
How it was run: as §2
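For growth AUC normalised to DMSO control (median) in this document: active when median AUC fell below 0.1.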

| SMILES | growth AUC normalised to DMSO control [1] | growth AUC normalised to DMSO control [2] | growth AUC normalised to DMSO control [3] | growth AUC normalised to DMSO control [4] | growth AUC normalised to DMSO control [5] | growth AUC normalised to DMSO control [6] | growth AUC normalised to DMSO control [7] | growth AUC normalised to DMSO control [8] |
| --- | --- | --- | --- | --- | --- | --- | --- | --- |
| Cc1cc(=O)n(-c2ccccc2)n1C [Antipyrine] | 1 | 1.01 | 1.01 | 1 | 1 | 1.04 | 0.989 | 1.01 |
| CN(C)[C@@H]1C(=O)C(C(N)=O)=C(O)[C@@]2(O)C(=O)C3=C(O)c4c(O)ccc(Cl)c4[C@@H](O)[C@H]3C[C@@H]12 [Demeclocycline hydrochloride] | 0.00255 (active) | 0.0177 (active) | 0.056 (active) | 0.0357 (active) | 0.015 (active) | 0.0137 (active) | 0.00782 (active) | 0.00561 (active) |
| CNc1ncnc2c1ncn2[C@@H]1O[C@H](CO)[C@@H](O)[C@H]1O [N6-methyladenosine] | 0.972 | 1.03 | 1 | 0.97 | 0.998 | 1.02 | 1.02 | 1.01 |
| CC(=O)O[C@H]1C(=O)[C@@]2(C)[C@H]([C@H](OC(=O)c3ccccc3)[C@]3(O)C[C@H](OC(=O)[C@H](O)[C@@H](NC(=O)c4ccccc4)c4ccccc4)C(C)=C1C3(C)C)[C@]1(OC(C)=O)CO[C@@H]1C[C@@H]2O [Paclitaxel] | 1.02 | 1.01 | 1.02 | 0.998 | 0.881 | 0.8 | 1.01 | 1.02 |
| Cc1cc(CC(=O)O)n(C)c1C(=O)c1ccc(Cl)cc1 [Zomepirac sodium salt] | 0.997 | 1 | 0.995 | 1 | 0.992 | 1.01 | 0.991 | 1.02 |
| CC(=O)N[C@@H](CS)C(=O)O [Acetylcysteine] | 1.03 | 1.06 | 1.05 | 1.04 | 1.07 | 1.06 | 1.01 | 0.991 |
| CC1CCc2cc(F)cc3c(=O)c(C(=O)O)cn1c23 (stereo not drawn) [Flumequine] | 0.00993 (active) | 0.0348 (active) | 0.0549 (active) | 0.0304 (active) | 0.801 | 0.647 | 0.0214 (active) | 0.00721 (active) |
| CN1C(=O)CC(c2ccccc2)C1=O (stereo not drawn) [Phensuximide] | 1.01 | 1.04 | 1.03 | 1.02 | 1.02 | 1.04 | 1 | 0.993 |
| CC(=O)Nc1nnc(S(N)(=O)=O)s1 [Acetazolamide] | 0.969 | 0.962 | 1.03 | 0.984 | 0.995 | 0.974 | 0.994 | 0.998 |
| CC(CNC1CCCCC1)OC(=O)c1ccccc1 (stereo not drawn) [Hexylcaine hydrochloride] | 0.993 | 0.97 | 0.996 | 0.986 | 1 | 1.01 | 0.995 | 0.992 |
| CCOC(=O)c1ccc(N)cc1 [Benzocaine] | 1.02 | 1.03 | 1.07 | 1.03 | 1.04 | 1.07 | 1.01 | 1.01 |
| CN(C)CCOC(=O)C(c1ccccc1)C1(O)CCCC1 (stereo not drawn) [Cyclopentolate hydrochloride] | 1.02 | 1.01 | 1 | 1.02 | 0.98 | 0.993 | 0.999 | 1 |
| CN(C)CCN(Cc1ccc(Cl)cc1)c1ccccn1 [Chloropyramine hydrochloride] | 0.97 | 1.03 | 0.977 | 1.02 | 1.07 | 1.05 | 0.988 | 0.953 |
| CCN(CC)CCOC(=O)C(c1ccccc1)C1CCCCC1 (stereo not drawn) [Drofenine hydrochloride] | 0.989 | 1.01 | 0.929 | 1 | 1.01 | 1.03 | 0.989 | 0.943 |
| Cc1cccc(N(C)C(=S)Oc2ccc3ccccc3c2)c1 [Tolnaftate] | 0.953 | 1.02 | 0.991 | 0.986 | 1 | 1.04 | 1 | 0.981 |
| COC(=O)Nc1nc2ccc(SC(C)C)cc2[nH]1 [Methiazole] | 1.01 | 1 | 0.999 | 1.01 | 0.992 | 1.04 | 0.997 | 0.994 |

| SMILES | growth AUC normalised to DMSO control [1] | growth AUC normalised to DMSO control [2] | growth AUC normalised to DMSO control [3] | growth AUC normalised to DMSO control [4] | growth AUC normalised to DMSO control [5] | growth AUC normalised to DMSO control [6] | growth AUC normalised to DMSO control [7] | growth AUC normalised to DMSO control [8] |
| --- | --- | --- | --- | --- | --- | --- | --- | --- |
| CC1(C)O[C@@H]2C[C@H]3[C@@H]4C[C@H](F)C5=CC(=O)CC[C@]5(C)[C@H]4[C@@H](O)C[C@]3(C)[C@]2(C(=O)CO)O1 [Flurandrenolide] | 1 | 1.01 | 1.03 | 0.996 | 1.06 | 1.07 | 0.996 | 0.986 |
| Cc1c(C)c2c(c(C)c1O)CCC(C)(C(=O)O)O2 (stereo not drawn) [Trolox] | 1 | 1.02 | 0.995 | 1.01 | 0.996 | 1.02 | 1 | 1 |
| CCCCC(O)c1ccccc1 (stereo not drawn) [Fenipentol] | 0.997 | 0.986 | 1.01 | 0.995 | 1 | 0.988 | 1 | 1 |
| Cc1c(Cl)cccc1Nc1ncccc1C(=O)O [Clonixin lysinate] | 1 | 0.989 | 0.94 | 1 | 0.979 | 1 | 1.02 | 0.954 |
| CN1CCCC(n2nc(Cc3ccc(Cl)cc3)c3ccccc3c2=O)CC1 (stereo not drawn) [Azelastine hydrochloride] | 1.01 | 0.989 | 0.932 | 0.969 | 1.01 | 1 | 1 | 0.935 |
| C[N+]1(C)CCC(OC(=O)C(O)(c2ccccc2)C2CCCC2)C1 (stereo not drawn) [Glycopyrrolate bromide] | 1.02 | 1 | 1.01 | 1.01 | 1 | 0.984 | 1 | 0.993 |
| O=C1CCc2cc(OCCCCc3nnnn3C3CCCCC3)ccc2N1 [Cilostazol] | 0.985 | 0.971 | 0.958 | 0.989 | 0.975 | 0.98 | 1 | 0.851 |
| N=C(N)NCCN1CCCCCCC1 [Guanethidine sulfate] | 1.01 | 0.988 | 1.04 | 1.03 | 1.02 | 1.01 | 1.01 | 1.01 |
| NC12CC3CC(CC(C3)C1)C2 [Adamantamine fumarate] | 1.02 | 1.06 | 1.03 | 1 | 1.04 | 1.08 | 0.996 | 0.996 |
| C#C[C@]1(O)CC[C@H]2[C@@H]3CCC4=C(CCC(=O)C4)[C@H]3CC[C@@]21C [Norethynodrel] | 1 | 1 | 0.994 | 0.992 | 0.992 | 1.01 | 0.996 | 0.993 |
| CN1CCN(C(c2ccccc2)c2ccccc2)CC1 [Cyclizine hydrochloride] | 0.987 | 1.01 | 0.982 | 0.995 | 1.02 | 1.04 | 1.01 | 0.998 |
| CN(C)CCOC(c1ccccc1)c1ccccc1.Cn1c(=O)c2[nH]c(Cl)nc2n(C)c1=O [Dimenhydrinate] | 0.975 | 0.984 | 0.933 | 0.982 | 1.01 | 1 | 0.988 | 0.983 |
| Clc1ccccc1CN1CCc2sccc2C1 [Ticlopidine hydrochloride] | 0.975 | 0.988 | 0.947 | 1.01 | 0.986 | 0.997 | 0.967 | 0.973 |
| CCN(CC)C(=O)N1CCN(C)CC1 [Diethylcarbamazine citrate] | 0.959 | 0.973 | 0.983 | 0.998 | 0.995 | 0.978 | 0.999 | 0.995 |
| CN1CCC(=C2c3ccccc3Sc3ccccc32)CC1 [Pimethixene maleate] | 0.988 | 0.948 | 0.853 | 1.02 | 0.812 | 0.776 | 1 | 0.956 |
